Marburg entry inh: Marburg virus entry inhibition | Marburg virus pseudotyped entry inhibition, cell reporter | Potency, µM (series often up to 37.8 µM), inactives show at the highest dose activity change, negative = inhibition, hits mostly inhibitors | actives 1.8% (n = 300,000); calls by dose curve; tested in HEK293 cells; note: potency is the fitted concentration of half-maximal effect
Lassa entry inh: blocks Lassa virus binding to or entry into cells; Lassa virus pseudotype entry inhibition, cell reporter; Potency, µM (titrated, usually from 37.9 µM), for inactives: top-dose activity change, negative = inhibition, most hits filed as inhibitors; AID 540256; actives 1.2% (n = 300,000); calls by dose curve; tested in HEK293 cells; note: potency is the fitted concentration of half-maximal effect; nearly all actives have a fitted effect of over 50% in size
Pf growth 48h: P. falciparum growth inhibition at 48 hours (one generation). actives 5.9% (n = 310,000). Potency, µM (doses to about 28.7 µM), for inactives: at the highest dose activity change, negative = inhibition, hits mostly inhibitors. P. falciparum luciferase growth in erythrocytes, 48 h; note: potency is the fitted concentration of half-maximal effect
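Firefly luciferase activity from engineered P. falciparum reports growth; inhibitors lower the luminescent signal. Cultures contained 2% hematocrit erythrocytes at 0.1% final parasitemia.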
HCV inhibitor: blocks hepatitis C virus; Huh7.5.1 HCVcc-Cre infection, luciferase reporter, 44 h; Potency, µM (titrated, usually from 41.8 µM), for inactives: top-dose activity change, negative = inhibition, hits mostly inhibitors; actives 3.4% (n = 340,000); AID 651820; note: potency is the fitted concentration of half-maximal effect
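Whole-lifecycle infectious HCVcc-Cre system; cells 1,000/well, compound then virus (~0.5 moi) added 4 h after plating, 44 h culture. Luciferase read 15 sec following 15 min substrate incubation, room temp.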
HCMV inh: human cytomegalovirus inhibition | activity change, negative = inhibition, % at 57.5 µM | actives 4.5% (n = 410,000) | HFF cells, HCMV-luciferase reporter, 72 h; hits give low values; in the data active = activity change below about -60%; inconclusive = no clear call, values can overlap the other calls; inactive = above about -39%
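Inhibition of viral replication was scored as loss of reporter luminescence in HFFs infected with HCMV-luciferase (MOI 1 PFU/cell) for 72 h; compounds tested at 2 doses, normalized to buffer and Salinomycin controls.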
Pf growth 96h: inhibits malaria parasite growth, 96 h; P. falciparum luciferase reporter growth, 96 h; Potency, µM (series often up to 28.7 µM), inactives show top-dose activity change, negative = inhibition, actives largely listed as inhibitors; actives 6.9% (n = 320,000); AID 504834; note: potency is the fitted concentration of half-maximal effect
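Readout is luminescence from an integrated firefly luciferase in P. falciparum. Red cells, 2% hematocrit and 0.05% parasitemia final, were cultured with compound through two parasite generations (96 hours) at 37 C, 5% CO2.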
Numbers without * were called inactive; ? = inconclusive; · = no result given; [ ] = another dose, or the depositor's remark. Only some compounds are listed: those with a hit (about 14% of all), similar ones and a draw of the others. Unless noted, calls come from the whole dose curve; as a rule, active = well fitted inhibition curve with a large enough effect; inconclusive = small, poorly fitted or top-dose-only effect, or another doubt; inactive = no such curve, though single readings can be large or run the other way. % is set by controls: 0 for no effect and ±100 for the full control effect.

SMILES | Marburg entry inh | Lassa entry inh | Pf growth 48h | HCV inhibitor | HCMV inh | Pf growth 96h
NNC(=O)CN1C(c2ccccc2)=Nc2ccc(Br)cc2C1c1ccccc1 (stereo not drawn) | -30.0%[46.1 µM] | ? | ? | -17.5% | -8.8 | 13.3%
CCOc1ccc(CCNC(=O)c2cc(=O)[nH]c3ccc(S(=O)(=O)N(CC)CC)cc23)cc1OCC | 21.4% | -2.8% | 14.7µM* | ? | 90.3 | ?
Cc1cc(C)c2c(N)c(C(=O)c3ccccc3Cl)sc2n1 | ? | -15.3% | 18.4% | -2.4% | -26.4 | 28.8%
CCc1ccccc1NC(=S)N(CCc1ccncc1)C(C)C | · | · | -12.9% | 10.2% | -92.6* | -20.6%
CN(C)c1ccc(-c2ccnc3c2CC(C)(C(=O)Nc2ccccc2)O3)cc1 (stereo not drawn) | · | · | · | · | -0.8 | ·
O=C(Nc1cc(Cl)ccc1N1CCOCC1)c1ccc2c(c1)OCO2 | · | · | · | · | 4.1 | ·
CCC1Oc2ccccc2N(CC(=O)NCCc2ccc(OC)c(OC)c2)C1=O (stereo not drawn) | 0.2% | 4.5%[46.1 µM] | ? | ? | ? | 3.29µM*
COC(=O)c1ccc(NC(=O)Nc2cccc(F)c2)cc1 | ? | ? | 334.9% | 10µM* | -11.0 | 11.1%
CN1c2ccccc2-c2nc(SCC(=O)Nc3ccccc3C(F)(F)F)ncc2S1(=O)=O | · | ? | · | · | 7.2 | ·
CCOC(=O)C1CCN(c2nc3c(S(=O)(=O)c4ccc(Br)cc4)nnn3c3ccsc23)CC1 | · | -12.0%[46.1 µM] | · | · | 17.4 | ·
Cc1cccc(N2CCN(C(=O)CCCSc3nc4ccccc4[nH]3)CC2)c1C | ? | -21.6%[14.3 µM] | ? | · | ? | 9.28µM*
COc1ccc(-c2nc(CSCC(=O)N3CCN(c4ccc(F)cc4)CC3)c(C)o2)cc1 | ? | -26.6%[46.1 µM] | · | · | -90.2* | ·
COc1cc2c(cc1OC)[C@@H]1O[C@](CCCCN3C(=O)c4ccccc4C3=O)(C2)OC2=C1C(=O)CC(C)(C)C2 | -8.8%[14.2 µM] | · | · | · | · | ·
Cc1cc2c(n1-c1ccc(C(=O)O)cc1)CCCCC2 | · | · | -3.0% | · | · | 2.2%
CCc1cccc2c1Sc1ccccc1CC2N1CCNCC1 (stereo not drawn) | · | · | · | ? | -97.9* | ·
Cc1nnc(N2CCCC(C(=O)NCc3ccccc3)C2)c2nn(-c3ccccc3)c(C)c12 (stereo not drawn) | · | 17.1%[46.1 µM] | · | · | 1.5 | ·
NS(=O)(=O)c1ccc(CNC(=O)c2ccc3c(c2)OCO3)cc1 | · | · | · | 4.9% | 20.6 | ·
Cc1nc2ccc(NC(=O)c3cccnc3)cc2s1 | 1.6%[46.1 µM] | · | 1.6% | ? | -10.0 | 23.4%
COc1cc(-c2nc3c(c(C)nn3-c3ccccc3)c3cc(OC)c(OC)cc23)ccc1O | 17.3%[46.1 µM] | 7.8% | 2.94µM* | ? | -35.3 | ?
Cc1nc2c(c(C)c1CCC(=O)N1CCN(c3ccccc3)CC1)c(=O)n(C)c(=O)n2C | 6.9%[46.1 µM] | 7.0%[46.1 µM] | · | · | 10.9 | ·
O=C(O)c1cccc(NC2=C(N3CCOCC3)C(=O)c3ccccc3C2=O)c1 | 11.0%[46.1 µM] | 12.1% | 7.2% | 1.0% | 27.4 | 32.3%
Cc1c(C(=O)NCc2ccc(C(F)(F)F)cc2)sc(=O)n1Cc1ccc(S(=O)(=O)N(C)C)cc1 | · | · | · | · | -72.7* | ·
COc1ccc(N2CCN(C(=O)COC(=O)CC(NC(N)=O)c3ccc(Cl)cc3)CC2)cc1 (stereo not drawn) | · | · | · | · | -62.0* | ·
CCCOc1cccc(C2C(C(=O)c3ccc(C)o3)=C(O)C(=O)N2CCN2CCOCC2)c1 (stereo not drawn) | ? | 2.8%[46.1 µM] | -1.5% | 12.3% | -17.4 | -21.1%
Cc1ccccc1Cn1c(O)c(N=NC(=S)Nc2ccccc2F)c2ccccc21 | ? | ? | 1.47µM* | 2.24µM* | ? | 6.3%
COc1cc(NS(=O)(=O)c2ccc(NC(=O)COc3ccc(C)cc3)cc2)nc(OC)n1 | 22.4% | -4.9% | ? | 6.9% | 23.6 | 15.1%
CCc1c(C)nc2ncnn2c1Nc1ccccc1C | -2.5% | -11.1% | -4.7% | -4.5% | -21.7 | -2.8%
